MARV entry inh – qHTS for Inhibitors of binding or entry into cells for Marburg Virus; AID 720532, 2013; Potency, µM (doses to about 49.2 µM), for the others: at the highest dose activity change, negative = inhibition, actives largely listed as inhibitors; Marburg virus pseudotype entry/binding inhibition, cell-based; 6.5% of 18,000 active
LASV entry inh – qHTS for Inhibitors of binding or entry into cells for Lassa Virus | Potency, µM (titrated, usually from 49.2 µM), for the others: top-dose activity change, negative = inhibition, hits mostly inhibitors | AID 720533, 2013 | 4.1% of 18,000 active | Lassa virus pseudotyped entry inhibition, cell-based qHTS
* hit, by the source's call; ? = inconclusive; . = not tested or not shown; ! = repeats disagree; [ ] = dose if it differs, or a comment. Only some compounds are listed: those with a hit (about 8.6% of all), similar ones and a draw of the others. The call rests on the fitted dose curve; tested in HEK293 cells. On the % scale 0 is the no-effect control and ±100 the full control effect; potency means the concentration at half of the fitted maximal effect.

SMILES | MARV entry inh | LASV entry inh
C[C@]12O[C@@H]1[C@@H](O)C(Br)=C(CO)[C@@H]2O | 52%[8.59 µM] | 3%[8.59 µM]
O=C(C=Cc1ccccc1)N1CCC[C@H]1CO | 43%[8.59 µM] | 3%[8.59 µM]
CCOC(=O)[C@@H](C)N1[C@H](C)[C@H](c2ccccc2)Oc2cc(Br)ccc2S1(=O)=O | ? | 14µM*
CN(C)[C@@H]1C(=O)C(C(N)=O)=C(O)[C@@]2(O)C(=O)C3=C(O)c4c(O)cccc4[C@@](C)(O)[C@H]3[C@H](O)[C@@H]12 | ? | -23%
COc1ccc(COc2cc(-c3cccc(OC)c3)nc3ccc(NC(C)=O)cc23)cc1 | 11% | -14%
CC(C)(C)NCC(O)CSc1nc(-c2ccc(C(N)=O)s2)cs1 (centres undefined) | -24% | -8%
O=S1(=O)CCSCCN1Cc1ccc(F)cc1F | 23% | 18%
COC1=C(C(=O)c2ccccc2)C(=O)[C@@]2(CC=C(C)C)C[C@@H]([S+](=O)([O-])c3ccccc3)C(C)(C)[C@@]1(CC=C(C)C)C2=O | -17%[8.59 µM] | .
COc1cccc([C@@H]2Oc3ccc(Br)cc3C(=O)[C@@H]2O)c1 | 31%[8.59 µM] | 34%[8.59 µM]
Cc1c(C(=O)NN2CCCCC2)nn(-c2ccc(Cl)cc2Cl)c1-c1ccc(Cl)cc1 | 14µM* | 16µM*
C1CCC(NC(=NC2C3CC4CC(C3)CC2C4)N2CCOCC2)CC1 (centres undefined) | 14µM* | ?
Cc1c(-c2ccc(O)cc2)nn(-c2ccc(O)cc2)c1-c1ccc(OCCN2CCCCC2)cc1 | 4µM* | 32µM*
COC(=O)[C@@]1(O)C[C@@H]2O[C@@]1(C)n1c3ccccc3c3c4c(c5c6ccccc6n2c5c31)C(=O)NC4 | 14µM* | -20%
CC(NCCc1ccc(O)cc1)C(O)c1ccc(O)cc1 (centres undefined) | 7% | -23%
COC(=O)c1cc(CNC(=O)c2cccc(F)c2)cc(NC(=O)c2ccccc2OC)c1 | 141µM* | ?
COC(=O)[C@]1(C)CC[C@@]2(C)CC[C@@]3(C)C4=CCc5c(cc(O)c(O)c5C)[C@]4(C)CC[C@@]3(C)C2C1 (some centres undefined) | ? | 18µM*
CCOc1ccc(N=C(C)Nc2ccc(OCC)cc2)cc1 | 11µM* | -11%
O[C@@H](CNC[C@H](O)[C@H]1CCc2cc(F)ccc2O1)[C@@H]1CCc2cc(F)ccc2O1 | 10µM* | ?
COC(=O)C1=C(C)N(Cc2ccccc2)C(=NCCc2ccc(O)cc2)NC1c1ccc(Br)cc1 (centres undefined) | 2%[8.59 µM] | -24%[8.59 µM]
COc1cc(O)c(C(C)=O)c(OC)c1 | 8.9µM* | 5.6µM*
CCC(=O)c1ccc2c(c1)N(CCCN1CCN(CCO)CC1)c1ccccc1S2 | 10µM* | 14µM*
Cc1[nH]c(/C=C2\C(=O)Nc3ccc(S(=O)(=O)N(C)c4cccc(Cl)c4)cc32)c(C)c1C(=O)N1CCN(C)CC1 | 10µM* | ?
COCOc1cc(OC)ccc1C(=O)C=Cc1ccc([N+](=O)[O-])cc1 | -19%[8.59 µM] | .
COc1cccc(-n2ncc3c(NN=Cc4ccncc4)ncnc32)c1 | -20% | 50%
CN(C)CC/C=C1\c2ccccc2COc2ccccc21 | 10µM* | -16%
SMILES | MARV entry inh | LASV entry inh
CN(C)CCOC(c1ccc(Cl)cc1)c1ccccn1 (centres undefined) | ? | -6%
CCC[C@H]1CN(c2ccc(OC)cc2)C(=O)[C@H]1CC(=O)NC | ? | -14%
C=CCN1CCC2(C)c3cc(O)ccc3CC1C2C (centres undefined) | ? | 1%
CCCC(=O)O[C@]1(C(=O)CCl)[C@@H](C)C[C@H]2[C@@H]3CCC4=CC(=O)C=C[C@]4(C)[C@@]3(F)C(=O)C[C@@]21C | 7.9µM* | ?
CCN1C(=NCCc2ccccn2)NC(c2cccc(C(F)(F)F)c2)C(C(=O)OC)=C1C (centres undefined) | -20%[8.59 µM] | 33%[8.59 µM]
C=CCN1c2ccccc2[C@]23CCC(=O)N(CC4CC4)C2=NC(C(=O)OC)=C(C(=O)OC)[C@H]13 | 19%[8.59 µM] | -14%[8.59 µM]
OCc1ccc(-c2nc(-c3ccc4c(c3)OCO4)c(-c3ccccn3)[nH]2)cc1 | ? | -25%
O=C1NCN(c2ccccc2)C12CCN(CCCC(c1ccc(F)cc1)c1ccc(F)cc1)CC2 | 1.4µM* | ?
O=S(=O)(c1cccc2c(Cl)cccc12)N1CCCNCC1 | 8.9µM* | ?
CC(=O)Nc1ccc(-c2c(C)cc3oc(=O)cc(-c4ccccc4)c3c2C)cc1 | -22% | 7.9µM*
CC(C)[C@H]1C(=O)N2CCC[C@H]2[C@]2(O)O[C@](NC(=O)[C@@H]3C[C@@H]4c5cccc6[nH]cc(c56)C[C@H]4N(C)C3)(C(C)C)C(=O)N12 | 7.1µM* | -19%
COCC=CC1=CC2=CC(=O)C(C)(OC(=O)c3cnc4ccccc4n3)C(=O)C2=CN1C1CC1 (centres undefined) | 32%[8.59 µM] | 6%[8.59 µM]
COCCN1C(=O)NC(c2ccc(Br)cc2)C(C(=O)OC)=C1C (centres undefined) | -8%[8.59 µM] | -26%[8.59 µM]
COC1=C[C@H](C(=O)NC2CCN(Cc3ccccc3)CC2)[C@@]2(C)Cc3ccccc3[C@@H]2CC1=O | -18%[8.59 µM] | 28%[8.59 µM]
NCCC(=O)[N-][C@@H](Cc1cnc[nH]1)C(=O)O.[Zn] | 12% | -18%
CCN(CC)CCC[C@H](C)Nc1ccnc2cc(Cl)ccc12 | -22%[17.8 µM] | 24%[17.8 µM]
CC(=O)c1ccc2c(c1)N(CCCN(C)C)c1ccccc1S2 | ? | -15%[17.8 µM]
CC1=C(C(=O)Nc2cc(Cl)c3[nH]ncc3c2)C(c2ccc(C(F)(F)F)cc2)CC(=O)N1 (centres undefined) | -33% | -20%
COc1cccc(/C=C/C(=O)O)c1C(C)C | 7% | -1%
CCc1cc2c(nc1CC)CCN(CCC(C)=NOCC[C@@H]1C=C[C@H](OC(C)=O)[C@@H](COC(C)=O)O1)C2 | ? | 10%[8.59 µM]
C[C@@H]1[C@@H](c2ccccc2)Cc2nc3ccccc3nc2C[C@H]1C(=O)N1CCCC1 | -15%[8.59 µM] | 18%[8.59 µM]
C[C@H]1CN(c2ccccc2)C(=O)[C@H]1CC(=O)Nc1ccccc1 | 24% | 13%
Cc1ccc(/C=C2/CNC/C(=C\c3ccc(C)cc3)C2=O)cc1 | 3.5µM* | 11µM*
c1ccc(COC[C@H]2CO2)cc1 | 10% | 4%
O[C@@H]1C[C@H](c2ccccc2)N(CC2CCCCC2)C[C@@H]1n1cc(C2CC2)nn1 | -27% | -21%
SMILES | MARV entry inh | LASV entry inh
O=C(OCc1cn([C@H]2C[C@H](c3ccccc3)N(CC3CCCCC3)C[C@H]2O)nn1)c1ccccc1 | ? | -28%
C=C(CCN1C=C(C(=O)OCC)C(c2ccccc2)NC1=O)c1ccc(Cl)cc1 (centres undefined) | 14%[8.59 µM] | -4%[8.59 µM]
CC1=C(C(=O)Nc2ccc3[nH]ncc3c2)C(c2ccc(Cl)c(Cl)c2)CC(=O)N1 (centres undefined) | -18% | 17%
CC(C)(C)N1C(=O)[C@@H]2[C@H]3[C@H](O)[C@H](O)CC(=NOCc4ccccc4)[C@H]3CC[C@H]2C1=O | -9%[8.59 µM] | -3%[8.59 µM]
C[C@@H]1CC2CCC[C@@H]2[C@]2(O1)C(=O)Nc1cccc(Br)c12 (some centres undefined) | 8%[8.59 µM] | 72%[8.59 µM]
CN1CCC(=C2c3ccccc3CCc3cccnc32)CC1 | -25% | -5%

Screens deposited in PubChem BioAssay by National Center for Advancing Translational Sciences (NCATS).
